Compounds without any hit were thinned out: in the full panel of roughly 79,000, 15% have a hit. Activity calls are given as the source filed them. No stated cut-off is given here; in the data, active means growth inhibition above about 70%; inactive means the rest. Residues, ends and D or L forms follow the SMILES beside them. *: point of attachment. Fmoc = O=C(OCC1c2ccccc2-c2ccccc21)*; Boc = CC(C)(C)OC(=O)*
Test: NCI Yeast Anticancer Drug Screen. Data for the mlh1 rad18 strain (AID 175)
Conditions: S. cerevisiae mlh1 rad18 strain growth inhibition; at 50.0 µM (retest, dose inferred, filed as 5.0); hits give high values
How it was run: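 Compound-treated yeast growth, normalised to vehicle controls. Strain bears defined DNA repair mutations.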

| Structure (SMILES) | growth inhibition |
| --- | --- |
| CC(C)C(=O)CC(Sc1ccc(N)cc1)c1ccccc1 (configuration not stated) | 85% (active) |
| CC(C)OP(=O)(OC(C)C)/C(Cl)=N/Nc1ccc([N+](=O)[O-])cc1 | 97% (active) |
| O=[N+]([O-])c1cc(Cl)ccc1S(=O)(=O)c1ccc(Cl)cc1[N+](=O)[O-] | 91% (active) |
| CCCCCCNCCCNc1c2cc(OC)ccc2nc2cccc([N+](=O)[O-])c12 | 97% (active) |
| N#CCC(=O)N/N=C(\c1ccccc1)C(c1ccccc1)C1(O)C(=O)Nc2c(Cl)ccc(Cl)c21 (configuration not stated) | -6% (inactive) |
| CN(C)CCNCCCNc1c2ccccc2nc2cccc([N+](=O)[O-])c12 | 97% (active) |
| CCC[CH2][Ge]([CH2]CCC)([CH2]CCC)[O]C(=O)C(O)c1ccccc1 (configuration not stated) | 84% (active) |
| COc1ccc(-c2cc(-c3cc(C)cc(Cl)c3O)nc3[nH]c(=S)[nH]c(=S)c23)cc1 | 86% (active) |
| O=[N+]([O-])c1ccc(/C=C\c2ccc3c(c2)OCO3)c([N+](=O)[O-])c1 | 96% (active) |
| O=C1c2ccccc2N2OC3(N4CCCC4)CCCCC3C12c1ccccc1 (configuration not stated) | 35% (inactive) |
| CC(C)OC(=O)NNc1cc(Cl)ccc1Cl | 89% (active) |
| Cc1oc2ccccc2c(=O)c1Cn1nnc2ccccc21 | 27% (inactive) |
| CC1(C)OC(=O)C(=Cc2ccc([N+](=O)[O-])s2)C(=O)O1 | 51% (inactive) |
| CCN(CC)CCCNc1ccc([N+](=O)[O-])c2nc3ccc(OC)cc3c(NCCCN(CC)CC)c12 | 37% (inactive) |
| COc1cccc(/C=C2\S/C(=N/Nc3nc(-c4ccc([N+](=O)[O-])cc4)cs3)NC2=O)c1O | 89% (active) |
| OC(Cc1cccc2ccccc12)CN1CCC(c2ccccc2)CC1 (configuration not stated) | 89% (active) |
| C1=CCN([B-](c2ccccc2)[C+]2CCCCC2)C=C1 | 96% (active) |
| O=[N+]([O-])c1cc[n+]([O-])c(Cl)c1 | 99% (active) |

| Structure (SMILES) | growth inhibition |
| --- | --- |
| CCCNC(=O)OCc1c(COC(=O)NCCC)c(-c2ccc(Cl)c(Cl)c2)n2c1CCC2 | 62% (inactive) |
| CC1(C)CC(=O)C(C(=O)Nc2cccs2)=C(O)C1 | 2% (inactive) |
| O=C(NO)c1coc2ccccc2c1=O | 10% (inactive) |
| COc1ccc(C(C)c2cc3c(cc2OCC(C)=O)OCO3)cc1 (configuration not stated) | 45% (inactive) |
| CCS(=O)(=O)Nc1ccc(Nc2c3ccccc3nc3ccccc23)c(OC)c1 | 97% (active) |
| O=S(=O)(c1ccccc1)N1CN2CN(C1)CN(S(=O)(=O)c1ccccc1)C2 | 30% (inactive) |
| CC1=NN(C(=O)c2ccccc2O)C(=O)/C1=C/c1ccco1 | 94% (active) |
| O=C1C=C(Br)C(=O)c2ccccc21 | 99% (active) |
| C[N+](C)([O-])CCCNc1c2ccccc2nc2cccc([N+](=O)[O-])c12 | 95% (active) |
| Cc1cccc2c(NCCCN(C)C)c3c([N+](=O)[O-])ccc(C)c3nc12 | 61% (inactive) |
| OC1(c2ccccc2)C2CC=CC2C1(c1ccccc1)c1ccccc1 (configuration not stated) | 76% (active) |
| C[n+]1c(-c2ccc(/C=N/NC(=O)c3ccc(C(=O)N/N=C/c4ccc(-c5cn6ccccc6[n+]5C)cc4)cc3)cc2)cn2ccccc21 | 96% (active) |
| CCN(CC)CCC(=O)Nc1ccc2sc3ccccc3c(=O)c2n1 | 1% (inactive) |
| O=[N+]([O-])c1ccc2nc(=S)[nH]n2c1 | 78% (active) |
| O=C(c1ccccc1)[C@H]1Nc2ccc(Cl)cc2[C@H]2OCCC[C@@H]12 | 1% (inactive) |
| COc1cc([N+](=O)[O-])c2ncccc2c1Br | 77% (active) |
| O=S(=O)(c1cccc(C(F)(F)F)c1)N1c2ccccc2-n2cccc2C1c1cccnc1 (configuration not stated) | 96% (active) |
| CC(C)(C)OC(=O)NCCCCC(NC(=O)C(Cc1c[nH]c2ccccc12)NC(=O)OCC1c2ccccc2-c2ccccc21)C(=O)O (configuration not stated) (Fmoc-Trp-Lys(Boc)-OH; configuration not given here) | 50% (inactive) |

Same assay, conditions: S. cerevisiae mlh1 rad18 strain growth inhibition; at 50.0 µM; hits give high values

| Structure (SMILES) | growth inhibition |
| --- | --- |
| CC(C)C(=O)CC(Sc1ccc(N)cc1)c1ccccc1 (configuration not stated) | 42.5% (inactive) |
| CC(C)OP(=O)(OC(C)C)/C(Cl)=N/Nc1ccc([N+](=O)[O-])cc1 | 87.3% (active) |
| O=[N+]([O-])c1cc(Cl)ccc1S(=O)(=O)c1ccc(Cl)cc1[N+](=O)[O-] | 80.8% (active) |
| CCCCCCNCCCNc1c2cc(OC)ccc2nc2cccc([N+](=O)[O-])c12 | 97.2% (active) |
| N#CCC(=O)N/N=C(\c1ccccc1)C(c1ccccc1)C1(O)C(=O)Nc2c(Cl)ccc(Cl)c21 (configuration not stated) | 69.2% (inactive) |
| CN(C)CCNCCCNc1c2ccccc2nc2cccc([N+](=O)[O-])c12 | 88.7% (active) |
| CCC[CH2][Ge]([CH2]CCC)([CH2]CCC)[O]C(=O)C(O)c1ccccc1 (configuration not stated) | 89.7% (active) |
| COc1ccc(-c2cc(-c3cc(C)cc(Cl)c3O)nc3[nH]c(=S)[nH]c(=S)c23)cc1 | 87.1% (active) |
| O=[N+]([O-])c1ccc(/C=C\c2ccc3c(c2)OCO3)c([N+](=O)[O-])c1 | 65.7% (inactive) |
| O=C1c2ccccc2N2OC3(N4CCCC4)CCCCC3C12c1ccccc1 (configuration not stated) | 18.8% (inactive) |
| CC(C)OC(=O)NNc1cc(Cl)ccc1Cl | 75.2% (active) |
| Cc1oc2ccccc2c(=O)c1Cn1nnc2ccccc21 | -11.3% (inactive) |
| CC1(C)OC(=O)C(=Cc2ccc([N+](=O)[O-])s2)C(=O)O1 | 92.3% (active) |
| CCN(CC)CCCNc1ccc([N+](=O)[O-])c2nc3ccc(OC)cc3c(NCCCN(CC)CC)c12 | 0.2% (inactive) |
| COc1cccc(/C=C2\S/C(=N/Nc3nc(-c4ccc([N+](=O)[O-])cc4)cs3)NC2=O)c1O | 95.3% (active) |
| OC(Cc1cccc2ccccc12)CN1CCC(c2ccccc2)CC1 (configuration not stated) | 69.8% (inactive) |
| C1=CCN([B-](c2ccccc2)[C+]2CCCCC2)C=C1 | 96.5% (active) |
| O=[N+]([O-])c1cc[n+]([O-])c(Cl)c1 | 99.5% (active) |

| Structure (SMILES) | growth inhibition |
| --- | --- |
| CCCNC(=O)OCc1c(COC(=O)NCCC)c(-c2ccc(Cl)c(Cl)c2)n2c1CCC2 | 56.4% (inactive) |
| CC1(C)CC(=O)C(C(=O)Nc2cccs2)=C(O)C1 | 90.4% (active) |
| O=C(NO)c1coc2ccccc2c1=O | -7.15% (inactive) |
| COc1ccc(C(C)c2cc3c(cc2OCC(C)=O)OCO3)cc1 (configuration not stated) | 11.4% (inactive) |
| CCS(=O)(=O)Nc1ccc(Nc2c3ccccc3nc3ccccc23)c(OC)c1 | 36% (inactive) |
| O=S(=O)(c1ccccc1)N1CN2CN(C1)CN(S(=O)(=O)c1ccccc1)C2 | -3.75% (inactive) |
| CC1=NN(C(=O)c2ccccc2O)C(=O)/C1=C/c1ccco1 | 82.5% (active) |
| O=C1C=C(Br)C(=O)c2ccccc21 | 99.1% (active) |
| C[N+](C)([O-])CCCNc1c2ccccc2nc2cccc([N+](=O)[O-])c12 | 78.5% (active) |
| Cc1cccc2c(NCCCN(C)C)c3c([N+](=O)[O-])ccc(C)c3nc12 | 97.1% (active) |
| OC1(c2ccccc2)C2CC=CC2C1(c1ccccc1)c1ccccc1 (configuration not stated) | 0.45% (inactive) |
| C[n+]1c(-c2ccc(/C=N/NC(=O)c3ccc(C(=O)N/N=C/c4ccc(-c5cn6ccccc6[n+]5C)cc4)cc3)cc2)cn2ccccc21 | 92% (active) |
| CCN(CC)CCC(=O)Nc1ccc2sc3ccccc3c(=O)c2n1 | 25.8% (inactive) |
| O=[N+]([O-])c1ccc2nc(=S)[nH]n2c1 | 46.1% (inactive) |
| O=C(c1ccccc1)[C@H]1Nc2ccc(Cl)cc2[C@H]2OCCC[C@@H]12 | 25.9% (inactive) |
| COc1cc([N+](=O)[O-])c2ncccc2c1Br | 29.3% (inactive) |
| O=S(=O)(c1cccc(C(F)(F)F)c1)N1c2ccccc2-n2cccc2C1c1cccnc1 (configuration not stated) | 95.5% (active) |
| CC(C)(C)OC(=O)NCCCCC(NC(=O)C(Cc1c[nH]c2ccccc12)NC(=O)OCC1c2ccccc2-c2ccccc21)C(=O)O (configuration not stated) (Fmoc-Trp-Lys(Boc)-OH; configuration not given here) | 60.6% (inactive) |
